In PubChem BioAssay (NCATS):
Inconclusive results are not listed. Calls of active or inactive are those of the source. Unless noted, the call rests on the fitted dose curve; in most records, active means well fitted curve in the direction sought with a large enough effect; inconclusive means small, poorly fitted or top-dose-only effect, or another doubt; inactive means no such curve, though single readings can be large; an effect the other way counts as inactive or inconclusive.

Legend:
[1] = target: Lysosomal acid glucosylceramidase (Homo sapiens) (UniProt P04062); assay: Glucocerebrosidase-p2 (AID 348; in the data active means potency below about 10 µM; further: potency means the concentration at half of the fitted maximal effect); settings: purified GBA, blue fluorogenic substrate, 40 min
Lysosomal acid glucosylceramidase (Homo sapiens), sequence (P04062 whole entry, looked up): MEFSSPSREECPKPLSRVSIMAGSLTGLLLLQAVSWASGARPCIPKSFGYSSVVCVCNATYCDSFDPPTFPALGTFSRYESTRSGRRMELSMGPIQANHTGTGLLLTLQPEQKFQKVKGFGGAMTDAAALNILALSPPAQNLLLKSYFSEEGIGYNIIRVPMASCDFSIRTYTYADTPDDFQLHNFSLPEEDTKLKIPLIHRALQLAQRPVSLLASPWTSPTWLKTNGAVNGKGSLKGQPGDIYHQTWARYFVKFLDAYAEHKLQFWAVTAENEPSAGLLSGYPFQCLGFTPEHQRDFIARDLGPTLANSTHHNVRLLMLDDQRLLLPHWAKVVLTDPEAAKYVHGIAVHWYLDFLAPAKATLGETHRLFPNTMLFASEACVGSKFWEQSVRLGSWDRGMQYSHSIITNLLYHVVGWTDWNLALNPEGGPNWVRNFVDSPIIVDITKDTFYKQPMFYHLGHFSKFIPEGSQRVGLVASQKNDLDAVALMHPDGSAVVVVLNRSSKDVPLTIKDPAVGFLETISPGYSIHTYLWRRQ
Outline: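 Compounds titrated from 0.6 nM upwards against 0.2 nM enzyme in pH 5.9 citric acid/KH2PO4, taurocholate, tween-20; blue fluorogenic substrate 80 uM, 40 min room temperature, stopped and read Ex 365/Em 440 for AC50.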

[2] = AP1 Signaling Pathway (AID 357; active means well fitted curve in either direction with a large enough effect, not every such curve was filed as active;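 further: ME-180 reporter cells stimulated with EGF at its EC50 level; on the % scale 0 is the no-effect control and ±100 the full control effect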); settings: ME-180 AP-1-bla reporter, EGF-induced, beta-lactamase ratio, 5 h; at 7.69 µM (top of the series) unless noted
Outline: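 Modulation of EGF-driven AP-1 transcription was assessed with a beta-lactamase reporter in ME-180 cells. Compound and EC50 EGF were co-incubated 5 hours at 37 °C before 2.5-hour CCF4 loading at room temperature and dual-emission reading.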

[3] = NFAT Signaling Pathway (AID 444; active means well fitted curve in either direction with a large enough effect, not every such curve was filed as active;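 further: carbachol stimulus at about its EC50 of 1 µM final; on the % scale 0 is the no-effect control and ±100 the full control effect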); settings: Jurkat NFAT-bla M1, carbachol, beta-lactamase ratio, 5 h; at 7.69 µM (top of the series) unless noted
Outline: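 Jurkat cells carrying an NFAT-driven β-lactamase reporter and co-transfected muscarinic M1 receptor were treated with compound plus carbachol (1 uM final, an EC50 level) for 5 h at 37 °C. CCF4 loading followed for 1 h at RT; 460/530 nm ratio gave %activity.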

[4] = Stat Signaling Pathway (AID 446; active means well fitted curve in either direction with a large enough effect, not every such curve was filed as active;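 further: ME-180 cervical cancer cells given 40 pM IL-6 alongside compound; SIE-controlled beta-lactamase reporter measured as 460/530 nm FRET emission ratio; on the % scale 0 is the no-effect control and ±100 the full control effect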); settings: ME-180 (cervical carcinoma) SIE beta-lactamase reporter, IL-6 stimulated, 5 h; at 7.69 µM (top of the series) unless noted
Outline: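 IL-6/STAT signaling read in ME-180 cells via an SIE beta-lactamase reporter. Stimulus was 40 pM IL-6 (its AC50) for 5 hrs, so both activation and inhibition register.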

[5] = target: Glucocorticoid receptor (Homo sapiens) (UniProt P04150); assay: GR-GFP Redistribution (AID 450;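 active means compounds whose dose series gives a full or clear partial fitted curve of increased nuclear translocation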; further: potency means the concentration at half of the fitted maximal effect); settings: U2OS GR-GFP nuclear translocation, laser cytometry, 2 h
Glucocorticoid receptor (Homo sapiens), sequence (P04150 whole entry, looked up, the tested form may be a part): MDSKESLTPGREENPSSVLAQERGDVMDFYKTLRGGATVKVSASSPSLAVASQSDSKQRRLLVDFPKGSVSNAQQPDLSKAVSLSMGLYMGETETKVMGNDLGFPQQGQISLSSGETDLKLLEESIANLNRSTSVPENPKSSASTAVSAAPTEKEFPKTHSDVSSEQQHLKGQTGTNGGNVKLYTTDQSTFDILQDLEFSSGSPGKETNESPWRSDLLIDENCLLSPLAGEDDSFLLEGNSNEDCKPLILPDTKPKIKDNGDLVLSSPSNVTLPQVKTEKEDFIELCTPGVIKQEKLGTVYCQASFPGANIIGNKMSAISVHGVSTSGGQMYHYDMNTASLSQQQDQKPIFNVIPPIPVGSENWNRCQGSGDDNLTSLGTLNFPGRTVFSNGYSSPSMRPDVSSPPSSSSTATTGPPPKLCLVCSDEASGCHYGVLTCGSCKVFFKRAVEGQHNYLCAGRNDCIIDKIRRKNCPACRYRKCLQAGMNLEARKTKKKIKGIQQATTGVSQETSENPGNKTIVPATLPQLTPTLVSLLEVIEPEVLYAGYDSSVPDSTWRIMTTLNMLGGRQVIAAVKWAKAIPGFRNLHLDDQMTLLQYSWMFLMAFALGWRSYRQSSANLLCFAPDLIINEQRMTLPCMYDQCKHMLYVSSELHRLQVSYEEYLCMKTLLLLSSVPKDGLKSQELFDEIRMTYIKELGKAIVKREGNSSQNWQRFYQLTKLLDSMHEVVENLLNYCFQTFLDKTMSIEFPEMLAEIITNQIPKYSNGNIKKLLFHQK

[6] = target: Glucocorticoid receptor (Homo sapiens) (UniProt P04150); assay: GR-EFC Redistribution (AID 451; calls by dose curve; further: potency means the concentration at half of the fitted maximal effect); settings: CHO-K1 GR-EFC translocation, beta-gal luminescence, 2 h
Outline: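 CHO-K1 cells stably expressing nuclear-localized β-gal enzyme acceptor and GR fused C-terminally to the enzyme donor fragment; ligand-driven nuclear translocation restores β-gal by complementation. Compounds titrated up to 46 uM final, 2 h at 37 °C; luminescence read.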

[7] = target: Mitogen-activated protein kinase 10 (Mus musculus) (UniProt Q61831); assay: JNK3 AlphaScreen Assay (AID 530; active means well fitted curve in either direction with a large enough effect, not every such curve was filed as active;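 further: kinase came from lysate of stimulated human HepG2 cells; signal reports phosphorylation of biotinylated GST-cJun 1-79 at Ser73 with 10 µM ATP; on the % scale 0 is the no-effect control and ±100 the full control effect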); settings: JNK3 lysate, c-Jun phosphorylation; series mostly up to 57.1 µM
Outline: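 Inhibitors reduce antibody binding to phosphorylated biotin-cJun, lowering AlphaScreen luminescence. Lysates from HepG2 cells pre-activated by IL-1beta plus TNF-alpha supplied JNK3; compounds were titrated.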

[8] = target: 3',5'-cyclic-AMP phosphodiesterase 4B (Homo sapiens) (UniProt Q07343); assay: qHTS Assay for Inhibitors of PDE-IV (AID 607; active means well fitted activation curve with a large enough effect in the main read-out, with a control signal flat, not every such curve was filed as active; further: % of control where 0% means no effect); settings: HEK293 ACTOne CNG channel cells, membrane potential fluorescence; series mostly up to 22.9 µM
3',5'-cyclic-AMP phosphodiesterase 4B (Homo sapiens), sequence (Q07343 whole entry, looked up): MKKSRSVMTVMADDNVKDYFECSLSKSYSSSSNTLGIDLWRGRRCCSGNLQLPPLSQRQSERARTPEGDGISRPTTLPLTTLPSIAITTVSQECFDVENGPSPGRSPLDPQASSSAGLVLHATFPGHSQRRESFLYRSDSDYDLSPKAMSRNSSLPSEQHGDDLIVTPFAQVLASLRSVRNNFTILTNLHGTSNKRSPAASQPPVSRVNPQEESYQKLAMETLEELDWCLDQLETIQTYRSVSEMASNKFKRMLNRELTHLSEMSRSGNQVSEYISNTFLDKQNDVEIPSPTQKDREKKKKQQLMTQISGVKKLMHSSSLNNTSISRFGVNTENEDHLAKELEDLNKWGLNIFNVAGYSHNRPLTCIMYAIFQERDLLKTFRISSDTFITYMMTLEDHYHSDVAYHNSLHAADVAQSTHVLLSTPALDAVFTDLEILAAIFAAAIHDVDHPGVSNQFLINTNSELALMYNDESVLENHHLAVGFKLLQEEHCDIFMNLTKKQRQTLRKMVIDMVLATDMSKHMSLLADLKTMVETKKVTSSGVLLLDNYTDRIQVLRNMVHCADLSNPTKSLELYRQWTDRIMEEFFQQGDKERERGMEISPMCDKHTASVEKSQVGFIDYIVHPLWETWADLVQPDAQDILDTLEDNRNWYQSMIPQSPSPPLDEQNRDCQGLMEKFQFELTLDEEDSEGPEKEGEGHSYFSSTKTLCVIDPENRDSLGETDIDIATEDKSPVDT
Outline: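 Live HEK293 cells with a modified cyclic nucleotide-gated (CNG) channel report intracellular cAMP via membrane-potential dye fluorescence (ex 535/em 590 nm). Endogenous PDE-IV was targeted. Compounds were tested at up to 22.9 uM final; RO 20-1724 100 uM served as control.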

[9] = qHTS Assay for Lipid Storage Modulators (AID 1519; calls by dose curve); settings: Drosophila S3 cells, BODIPY lipid droplet/cell ratio, laser cytometry, cells loaded with oleic acid; for activity change, negative = inhibition: at 57.5 µM (top of the series)
Outline: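 Cells seeded at 5,000 per well were treated with compounds over a concentration series and loaded with oleic acid (400 uM, as added). Lipid droplet fluorescence (488 nm excitation, 500-530 nm channel) was read by laser-scanning cytometry and normalized to 20 uM Triacsin C.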

[10] = target: Dual specificity protein kinase CLK4 (Homo sapiens) (UniProt Q9HAZ1); assay: qHTS Assay for Inhibitors of CDC-like Kinase 4 (Kinase-Glo Assay) (AID 1770); settings: recombinant Clk4, Kinase-Glo ATP depletion luminescence; series mostly up to 66.7 µM; further: nearly all actives have a fitted effect of over 65% in size; further: potency means the concentration at half of the fitted maximal effect
Dual specificity protein kinase CLK4 (Homo sapiens), sequence (Q9HAZ1 whole entry, looked up): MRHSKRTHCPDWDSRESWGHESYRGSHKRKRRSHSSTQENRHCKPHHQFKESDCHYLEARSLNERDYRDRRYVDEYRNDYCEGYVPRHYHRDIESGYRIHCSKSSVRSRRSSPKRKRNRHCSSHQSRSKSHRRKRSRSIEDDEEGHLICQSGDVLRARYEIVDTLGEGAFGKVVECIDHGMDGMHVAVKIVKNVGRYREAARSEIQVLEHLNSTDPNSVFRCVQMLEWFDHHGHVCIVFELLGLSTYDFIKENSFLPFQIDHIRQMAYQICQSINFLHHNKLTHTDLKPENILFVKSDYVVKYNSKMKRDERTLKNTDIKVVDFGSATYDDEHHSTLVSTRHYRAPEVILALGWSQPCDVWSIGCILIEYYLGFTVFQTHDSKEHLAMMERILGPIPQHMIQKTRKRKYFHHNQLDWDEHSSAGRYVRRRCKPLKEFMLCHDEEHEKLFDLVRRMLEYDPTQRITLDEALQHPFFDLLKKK
Outline: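 Clk4 25 nM, RS peptide 100 uM, ATP 1 uM, pH 7.5 Tris, 10 mM MgCl2, 2.5 mM DTT; 4.5 h RT; ATP depletion read by Kinase-Glo luminescence.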

[11] = target: Dual specificity protein kinase CLK4 (Homo sapiens) (UniProt Q9HAZ1); assay: qHTS Assay for Inhibitors of CDC-like Kinase 4 (ADP-Glo Assay) (AID 1771); settings: recombinant CLK4, ADP-Glo luminescence; series mostly up to 80 µM; further: nearly all actives have a fitted effect of over 70% in size; further: potency means the concentration at half of the fitted maximal effect
Outline: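 25 nM Clk4 with 100 uM RS repeat peptide and 1 uM ATP (final) in buffer with 2 mM MgCl2, 0.5 mM EGTA, 2.5 mM DTT, 0.01% Triton X-100; 1 h at room temperature; ADP-Glo luminescence for ADP formed.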

[12] = target: Dual specificity protein kinase CLK4 (Homo sapiens) (UniProt Q9HAZ1); assay: qHTS Assay for Inhibitors of CDC-like Kinase 4 (ADP-FP Assay) (AID 1795); settings: Transcreener ADP fluorescence polarization; series mostly up to 50 µM; further: nearly all actives have a fitted effect of over 60% in size; further: potency means the concentration at half of the fitted maximal effect
Outline: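 Kinase activity was followed as ADP output, converted from fluorescence polarization with a calibration curve. Reactions ran one hour at low ATP (1 uM) with RS peptide substrate.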

[13] = target: Ubiquitin carboxyl-terminal hydrolase 1 (Homo sapiens) (UniProt O94782); assay: Inhibitors of USP1/UAF1: Pilot qHTS (AID 504865); settings: purified USP1/UAF1, Ub-rhodamine cleavage fluorescence; series mostly up to 54.9 µM;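 further: rhodamine fluorescence freed from ubiquitin-rhodamine substrate followed over time; top concentration of the series differs between compounds; on the % scale 0 is the no-effect control and ±100 the full control effect; nearly all actives have a fitted effect of over 35% in size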
Ubiquitin carboxyl-terminal hydrolase 1 (Homo sapiens), sequence (O94782 whole entry, looked up): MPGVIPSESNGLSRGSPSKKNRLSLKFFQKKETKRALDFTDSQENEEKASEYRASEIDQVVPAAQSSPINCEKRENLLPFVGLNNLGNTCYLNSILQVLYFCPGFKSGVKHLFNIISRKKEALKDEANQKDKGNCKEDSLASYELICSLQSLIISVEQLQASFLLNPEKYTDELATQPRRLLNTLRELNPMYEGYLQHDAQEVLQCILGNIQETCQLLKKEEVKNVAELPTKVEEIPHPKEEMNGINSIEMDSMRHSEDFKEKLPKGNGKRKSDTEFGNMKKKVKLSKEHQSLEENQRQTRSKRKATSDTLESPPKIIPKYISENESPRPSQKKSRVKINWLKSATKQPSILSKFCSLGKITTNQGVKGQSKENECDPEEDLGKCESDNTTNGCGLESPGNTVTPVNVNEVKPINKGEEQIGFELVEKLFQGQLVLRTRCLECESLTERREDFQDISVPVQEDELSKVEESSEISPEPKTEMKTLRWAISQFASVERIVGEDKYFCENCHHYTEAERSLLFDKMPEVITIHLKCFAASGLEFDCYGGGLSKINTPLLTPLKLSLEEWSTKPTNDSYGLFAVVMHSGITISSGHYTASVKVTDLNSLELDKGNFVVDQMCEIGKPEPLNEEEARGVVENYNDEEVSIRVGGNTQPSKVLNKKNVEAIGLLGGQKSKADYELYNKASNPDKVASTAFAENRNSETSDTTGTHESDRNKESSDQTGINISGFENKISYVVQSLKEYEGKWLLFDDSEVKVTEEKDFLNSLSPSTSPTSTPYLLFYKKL
Outline: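 Enzyme-free wells gave the negative control, while test wells held 1nM USP1/UAF1 preincubated with compound for 15 min at room temperature. Ub-Rho at 150nM final started the reaction, and fluorescence at 480/540 nm was recorded kinetically.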

[14] = Primary qHTS for small molecule stabilizers of the endoplasmic reticulum resident proteome: Secreted ER Calcium Modulated Protein (SERCaMP) assay (AID 1508630); settings: SH-SY5Y GLuc-SERCaMP (Gaussia luciferase released on ER calcium loss) secretion, thapsigargin, luminescence; series mostly up to 38.4 µM; further: on the % scale 0 is the no-effect control and ±100 the full control effect
Outline: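 GLuc-SERCaMP-expressing SH-SY5Y cells, pretreated 16 h with compound, are challenged with thapsigargin to empty ER calcium stores; after 4 h, coelenterazine is added directly to the medium and luminescence is imaged.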

[15] = target: Cytochrome P450 1A2 (Homo sapiens) (UniProt P05177); assay: p450-cyp1a2 (AID 410; calls by dose curve; further: potency means the concentration at half of the fitted maximal effect); settings: recombinant CYP1A2, luciferin-ME demethylation, luminescence; series mostly up to 57 µM
Cytochrome P450 1A2 (Homo sapiens), sequence (P05177 whole entry, looked up): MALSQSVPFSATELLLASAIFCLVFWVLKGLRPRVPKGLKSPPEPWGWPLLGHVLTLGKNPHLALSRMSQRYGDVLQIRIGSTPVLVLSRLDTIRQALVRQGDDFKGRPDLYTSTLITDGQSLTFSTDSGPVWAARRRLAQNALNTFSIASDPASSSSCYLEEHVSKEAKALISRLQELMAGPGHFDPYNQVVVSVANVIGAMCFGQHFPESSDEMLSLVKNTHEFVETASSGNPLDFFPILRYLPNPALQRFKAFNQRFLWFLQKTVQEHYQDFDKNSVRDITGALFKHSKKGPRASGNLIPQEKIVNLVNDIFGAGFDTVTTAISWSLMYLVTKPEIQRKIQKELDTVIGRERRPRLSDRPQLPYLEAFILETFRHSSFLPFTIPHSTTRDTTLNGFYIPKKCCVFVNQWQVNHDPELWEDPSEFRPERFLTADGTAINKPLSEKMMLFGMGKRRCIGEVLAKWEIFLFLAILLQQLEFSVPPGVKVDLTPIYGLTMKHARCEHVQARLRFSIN
Outline: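 20nM CYP1A2 with 100uM Luciferin-ME (at Km) in 100mM KPO4; compound preincubated 10 min, NADPH regeneration added, 60 min at room temperature. Luciferin quantified by luminescence after detection reagent; normalized to 57 uM furafylline.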

[16] = target: Cytochrome P450 3A4 (Homo sapiens) (UniProt P08684); assay: qHTS Assay for Activators of Cytochrome P450 3A4 (AID 885); settings: recombinant CYP3A4, Luciferin-PPXE luminescence, 60 min; series mostly up to 57.1 µM; further: nearly all actives have a fitted effect of over 65% in size
Cytochrome P450 3A4 (Homo sapiens), sequence (P08684 whole entry, looked up): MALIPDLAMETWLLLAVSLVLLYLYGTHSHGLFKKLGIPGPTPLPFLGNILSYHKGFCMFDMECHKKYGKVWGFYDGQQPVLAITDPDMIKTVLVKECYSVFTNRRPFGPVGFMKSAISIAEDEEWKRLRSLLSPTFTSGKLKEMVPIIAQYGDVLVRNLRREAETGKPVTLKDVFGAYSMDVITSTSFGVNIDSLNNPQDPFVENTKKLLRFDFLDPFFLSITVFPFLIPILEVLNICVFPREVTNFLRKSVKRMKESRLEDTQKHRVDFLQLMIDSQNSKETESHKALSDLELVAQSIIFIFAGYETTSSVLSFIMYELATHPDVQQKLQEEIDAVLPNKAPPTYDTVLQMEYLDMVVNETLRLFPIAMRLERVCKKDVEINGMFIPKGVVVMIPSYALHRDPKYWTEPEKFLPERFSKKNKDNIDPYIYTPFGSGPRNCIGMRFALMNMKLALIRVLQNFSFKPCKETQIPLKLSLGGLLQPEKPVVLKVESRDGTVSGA
Outline: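 Quantitative HTS format: compounds preincubated with 20nM human CYP3A4 and Luciferin-PPXE substrate at KM, reaction started by NADPH regeneration, stopped after 60 min, luciferase luminescence read 20 min later.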

[17] = target: Cytochrome P450 2D6 (Homo sapiens) (UniProt P10635); assay: qHTS Assay for Inhibitors and Substrates of Cytochrome P450 2D6 (AID 891); settings: recombinant CYP2D6, luciferin-ME EGE luminescence; series mostly up to 57.1 µM; further: potency means the concentration at half of the fitted maximal effect; nearly all actives have a fitted effect of over 60% in size
Cytochrome P450 2D6 (Homo sapiens), sequence (P10635 whole entry, looked up): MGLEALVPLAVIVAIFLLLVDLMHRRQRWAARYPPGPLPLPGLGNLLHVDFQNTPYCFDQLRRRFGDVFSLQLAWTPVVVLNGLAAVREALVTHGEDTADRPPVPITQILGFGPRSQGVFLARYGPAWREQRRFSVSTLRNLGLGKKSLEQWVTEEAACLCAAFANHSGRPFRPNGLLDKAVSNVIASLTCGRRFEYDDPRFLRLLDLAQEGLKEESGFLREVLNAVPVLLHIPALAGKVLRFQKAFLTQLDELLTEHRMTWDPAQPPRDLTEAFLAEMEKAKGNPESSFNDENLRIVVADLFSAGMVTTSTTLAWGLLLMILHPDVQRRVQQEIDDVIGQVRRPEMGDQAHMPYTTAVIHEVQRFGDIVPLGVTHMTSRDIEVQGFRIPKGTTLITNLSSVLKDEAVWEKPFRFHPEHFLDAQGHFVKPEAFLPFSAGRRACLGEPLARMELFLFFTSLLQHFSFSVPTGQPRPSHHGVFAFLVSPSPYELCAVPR
Outline: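 Human CYP2D6 (5 nM) with 30 uM Luciferin-ME EGE (at Km) in 100 mM KPO4, compound preincubated 10 min, then NADPH regeneration system for 60 min at room temperature. Luciferin read by luminescence; normalized to 1.43 uM quinidine.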

[18] = measured here: cell count channel max response
[19] = measured here: lipid channel max response

| SMILES | Potency [1] | activity change, negative = inhibition [2] | activity change, negative = inhibition [3] | activity, negative = inhibition [4] | Potency [5] | Potency [6] | outcome [7] | Potency [8] | activity change, negative = inhibition [9] | max response [9, 18] | max response [9, 19] | Potency [10] | Potency [11] | Potency [12] | Potency [13] | Potency [14] | Potency [15] | Potency [16] | Potency [17] |
| --- | --- | --- | --- | --- | --- | --- | --- | --- | --- | --- | --- | --- | --- | --- | --- | --- | --- | --- | --- |
| Cc1nc2cnc(Nc3ccccc3)nc2n(Cc2ccc(F)cc2)c1=O | > 11.4 µM (inactive) | -12.8% (inactive) | -23.6% (inactive) | 2.69% (inactive) | > 9.22 µM (inactive) | > 46 µM (inactive) | inactive | inactive | 1.06% (inactive) | 7.11% | 6.57% | inactive | inactive | inactive | inactive | inactive |  |  |  |
| Cc1noc(C)c1-c1cc(NCCN2CCOCC2)ncn1 | > 11.4 µM (inactive) | 27.9% (inactive) | 20.1% (inactive) | 0.606% (inactive) | > 46 µM (inactive) | > 46 µM (inactive) | inactive | inactive | 6.08% (inactive) | 23.5% | 29.1% | 25.1 µM (active) | 22.4 µM (active) | inactive | inactive | inactive |  |  |  |
| CN1CCN(c2cc(-c3ccoc3)ncn2)CC1 | > 11.4 µM (inactive) | -1.21% (inactive) | -3.33% (inactive) | 8.56% (inactive) | > 46 µM (inactive) | > 46 µM (inactive) | inactive | inactive | 6.62% (inactive) | 23% | 27.8% | inactive | inactive | inactive | inactive | inactive |  |  |  |
| COCCNc1ncncc1-c1ccccc1OC | > 11.4 µM (inactive) | 0.174% (inactive) | 6.41% (inactive) | 16.6% (inactive) | > 46 µM (inactive) | > 46 µM (inactive) | inactive | inactive | 4.36% (inactive) | 20.6% | 16.6% | inactive | inactive | inactive | inactive | inactive |  |  |  |
| CN(C)Cc1ccccc1-c1cc(N(C)Cc2ccco2)ncn1 | > 11.4 µM (inactive) | 4.53% (inactive) |  | -3.48% (inactive) | > 46 µM (inactive) | > 46 µM (inactive) | inactive | inactive | 5.32% (inactive) | 19.9% | 23.3% | inactive | inactive | inactive | inactive | inactive | 15.8 µM (active) | inactive | 7.94 µM (active) |
| CN1CCN(c2ncc3nc(-c4ccc(Cl)cc4)c(=O)n(Cc4cccs4)c3n2)CC1 | > 11.4 µM (inactive) | 140% [activator] (active) |  |  | > 9.22 µM (inactive) | > 46 µM (inactive) |  | inactive | 0.387% (inactive) | 19.7% | 16.2% | inactive | inactive | inactive | inactive | inactive | 10 µM (active) |  |  |
| CN(C)C(=O)c1ccc(-c2cc(-n3ccnc3)ncn2)cc1 | > 11.4 µM (inactive) | -15.5% (inactive) | 7.69% (inactive) | 7.04% (inactive) | > 46 µM (inactive) | > 46 µM (inactive) | inactive | inactive | 4.31% (inactive) | 14.1% | 16.5% | 11.2 µM (active) | 10 µM (active) | 12.6 µM (active) | inactive | inactive |  |  |  |
| O=c1c(-c2cc(F)cc(F)c2)nc2cncnc2n1Cc1ccccc1 | > 11.4 µM (inactive) | 16.7% (inactive) | -18% (inactive) | -8.19% (inactive) | > 9.22 µM (inactive) | > 46 µM (inactive) |  |  | 2.57% (inactive) | -10.3% | -10.6% | inactive | inactive | inactive | inactive | inactive |  |  |  |
